{"source": "PubChem BioAssay AID624296", "about": "(National Center for Advancing Translational Sciences (NCATS), 2012)", "note": "Hit rate of the full screen: of about 350,000 compounds, about 9,900 (2.8%) were called active. Roughly 15% stayed inconclusive and do not appear here. The entries come from a sample that favours actives as a whole. A number with no mark means an inactive call. The call rests on the fitted dose curve; in most records, active means well fitted activation curve with a large enough effect; inconclusive means small, poorly fitted or top-dose-only effect; inactive means no such curve, though single readings can be large or run the other way. Potency means the concentration at half of the fitted maximal effect.", "data": [{"test": "A quantitative high throughput screen for small molecules that induce DNA re-replication in MCF 10a normal breast cells; further: nearly all actives have a fitted effect of over 50% in size; on activity, positive = re-replication: % of control where 0% means no effect.", "details": "MCF 10A DNA re-replication, Hoechst nuclear intensity, 48 h; series mostly up to 46.1 µM; activity, positive = re-replication: at the top concentration", "units": {"activity, positive = re-replication": "%"}, "values": [{"smiles": "CC1=CC(=NNS(=O)(=O)c2ccc([N+](=O)[O-])cc2)CC(C)(C)C1", "activity, positive = re-replication": 9.01}, {"smiles": "CC(=O)Nc1ccc(SC[C@H](Cc2ccccc2)N2CC[C@@H](C)CCC2=O)cc1", "activity, positive = re-replication": 1.91}, {"smiles": "CNN/C(N=Cc1ccc([N+](=O)[O-])s1)=N\\S(=O)(=O)c1cc(C)c(Cl)cc1SCc1ccccc1", "activity, positive = re-replication": -0.609}, {"smiles": "CC[C@@H](C)[C@@H]1CN([C@@H](C)CN2CCC[C@H]2CN2C(N)=NC[C@H]2C(C)C)C(=N)N1CCc1ccc(Cl)c(Cl)c1", "activity, positive = re-replication": -21.4}, {"smiles": "C/[N+]([O-])=C\\c1ccc([N+](=O)[O-])o1", "activity, positive = re-replication": 14.2}, {"smiles": "Cc1cccc(N(CC(=O)Nc2ccc(-c3nc4ccc(C)cc4s3)cc2)S(C)(=O)=O)c1", "Potency": "14.6 µM (active)"}, {"smiles": "C=CCn1c(=S)[nH]c2nc3c(cc2c1=O)COC(C)(C)C3", "activity, positive = re-replication": 1.01}, {"smiles": "Cc1ccc(-c2csc(NC(=O)Cn3[nH]c(=O)c4ccccc4c3=O)n2)cc1", "Potency": "3.26 µM (active)"}, {"smiles": "Cc1cc(C)n(-c2nnc(N3CCN(c4ccccc4)CC3)nn2)n1", "activity, positive = re-replication": 1.27}, {"smiles": "CCCc1nc2oc3c(OCC)ncnc3c2c2c1COC(C)(C)C2", "activity, positive = re-replication": 27.7}, {"smiles": "Cc1csc(NC(=O)c2ccc(-c3ccc(Cl)cc3Cl)o2)n1", "Potency": "18.4 µM (active)"}, {"smiles": "O=C(CCc1nnc(Cc2ccc3c(c2)OCO3)o1)NCCc1ccccc1Cl", "Potency": "20.6 µM (active)"}, {"smiles": "O=C(c1cnccn1)N1CCN(S(=O)(=O)c2cccc(Cl)c2)CC1", "activity, positive = re-replication": -0.0694}, {"smiles": "CC(=O)OCC(=O)C1(O)CCC2C3CC(C)C4=CC(=O)CCC4(C)C3C(O)CC21C", "note": "(stereo not given)", "activity, positive = re-replication": -0.434}, {"smiles": "O=c1ccn([C@@H]2O[C@H](CNS(=O)(=O)c3cc4ccccc4s3)[C@@H](O)[C@H]2O)c(=O)[nH]1", "activity, positive = re-replication": -3.12}, {"smiles": "CCOC(=O)/C(=C\\c1ccc([N+](=O)[O-])cc1)C(=O)c1cc(C(C)=O)c(Nc2ccccc2)s1", "Potency": "1.46 µM (active)"}, {"smiles": "COC(=O)Cc1c(-c2[nH]c3ccccc3c2CC(=O)OC)[nH]c2ccccc12", "activity, positive = re-replication": 16}, {"smiles": "O=S(=O)(NCc1ccc(Cl)cc1Cl)c1cccs1", "activity, positive = re-replication": -8.83}, {"smiles": "COc1ccccc1C(=O)COC(=O)COc1ccc(C#N)cc1", "activity, positive = re-replication": -0.419}, {"smiles": "CN(C(=O)c1ccc(NC(=O)Cc2cccc(NC(=O)C3CCN(C(=O)c4ccccc4)CC3)c2)cc1)C1CC1", "activity, positive = re-replication": -0.344}, {"smiles": "COc1ccc(NC(=O)CN(C)C(=O)c2cc(C3CC3)nn2-c2ccccc2)cc1", "activity, positive = re-replication": 0.411}, {"smiles": "CC1(C)N=C(N)NC(Nc2ccc(Cl)cc2)=N1", "activity, positive = re-replication": 11}, {"smiles": "O=C(CN1C(=O)NC2(CCCCC2)C1=O)N1CCN(C(=O)c2cccs2)CC1", "activity, positive = re-replication": -2}, {"smiles": "COc1ccc([C@H]2CC(=O)C=C(c3ccc(OC(F)(F)F)cc3)C2)cc1OC", "activity, positive = re-replication": 6.41}, {"smiles": "FC(F)(F)c1nnc2c3ccccc3c(Cl)nn12", "Potency": "20.6 µM (active)"}, {"smiles": "CC(NCC(=O)Nc1ccccc1C(=O)NC1CC1)c1ccccc1Cl", "note": "(stereo not given)", "activity, positive = re-replication": 6.15}, {"smiles": "Cn1c(=O)c2c(nc(Br)n2CCSc2nc3ccccc3o2)n(C)c1=O", "activity, positive = re-replication": 0.906}, {"smiles": "C=CCNc1nc(N)c(C(=C(C#N)C#N)c2ccccc2)s1", "Potency": "16.4 µM (active)"}, {"smiles": "C=CC[C@H](CC(=O)NCCO)C(=O)N[C@@H](COC(=O)[C@@H](CC=C)Cc1ccc(F)cc1)Cc1c[nH]c2ccccc12", "activity, positive = re-replication": 11.8}, {"smiles": "COC(=O)c1cn(C(=O)c2ccc(Cl)cc2)c2ccccc12", "activity, positive = re-replication": -2.16}, {"smiles": "Cc1nc(-c2ccc(Cl)cc2)sc1C(=O)NN", "Potency": "16.4 µM (active)"}, {"smiles": "CS(=O)(=O)c1ccc(C(=O)NNC(=O)c2cccs2)cc1", "activity, positive = re-replication": -4.4}, {"smiles": "O=C(N/N=C\\c1cc2c(cc1Cl)OCO2)c1ccc(Br)s1", "Potency": "5.8 µM (active)"}, {"smiles": "CCOc1cccc(=O)c2c(C)n(CC3CCCO3)c(C)c12", "note": "(stereo not given)", "activity, positive = re-replication": 10.7}, {"smiles": "COC(=O)C1=C(C)NC(=S)NC1c1ccc(OCC(=O)N2CC(C)OC(C)C2)c(OC)c1", "note": "(stereo not given)", "activity, positive = re-replication": -2.89}, {"smiles": "CC(=O)Nc1ccc(NC(=O)CCCNC(=O)c2ccc(Cl)cc2)cc1", "activity, positive = re-replication": 4.76}, {"smiles": "Cc1cc(C)n2nc(C(=O)Nc3cccc(S(=O)(=O)N4CCOCC4)c3)nc2n1", "activity, positive = re-replication": -16.6}, {"smiles": "O=c1[nH]c(NCCO)nnc1Cc1ccc(Cl)cc1", "activity, positive = re-replication": -14.8}, {"smiles": "Cc1csc(=O)n1CC(=O)Nc1ccc(S(C)(=O)=O)cc1", "activity, positive = re-replication": -17.5}, {"smiles": "Cc1cc(C)n(CC(O)CN(c2ccccc2)S(=O)(=O)c2ccc3ccccc3c2)n1", "note": "(stereo not given)", "activity, positive = re-replication": 3.27}, {"smiles": "O=C(NCc1ccccc1)C(=O)NCC1OCCN1S(=O)(=O)c1ccc(Br)cc1", "note": "(stereo not given)", "activity, positive = re-replication": -8.9}, {"smiles": "Cc1ccc(C)c(C(=O)COC(=O)Cn2[nH]c(=O)c3ccccc3c2=O)c1", "activity, positive = re-replication": 5.4}, {"smiles": "Cc1ccsc1C(=O)N/N=C/c1ccc([N+](=O)[O-])cc1", "activity, positive = re-replication": -0.593}, {"smiles": "O=C(/C=C/c1ccc([N+](=O)[O-])o1)NNC(=O)c1ccc(F)cc1", "Potency": "9.2 µM (active)"}, {"smiles": "COc1ccccc1NC(=O)COC(=O)CNC(=O)C1CCCCC1", "activity, positive = re-replication": 2.67}, {"smiles": "N#CCC(=O)N/N=C/c1ccc(SCC(=O)Nc2ccccc2)o1", "activity, positive = re-replication": -2.9}, {"smiles": "Cn1nc(-c2ccccc2)c(CSc2cccc(Cl)c2)c1Cl", "Potency": "5.17 µM (active)"}, {"smiles": "COC(=O)COc1cccc2c(=O)n(CC(=O)NCCc3ccc(OC)c(OC)c3)ccc12", "activity, positive = re-replication": 3.39}, {"smiles": "CN(CC(=O)Nc1ccc(C(N)=O)cc1)S(=O)(=O)c1ccc2c(c1)OCCO2", "activity, positive = re-replication": -1.22}, {"smiles": "Fc1ccccc1-c1cc2cc3c(cc2cn1)OCO3", "activity, positive = re-replication": 20.3}]}]}
